Measurements taken from PubChem BioAssay (NCI).
This is part of a sample that, as a whole, favours compounds with a hit. Of some 83,000 tested, about 20% had one in any assay.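 Testing used 96-well plates and a 48-hour single-concentration exposure. Example: -40 means 40% of the starting cells died.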 Values without a mark were called inactive. Calls of active or inactive are those of the source.

These molecules were tested on SR leukemia (assay: NCI-60 one-dose screen, 48 h (100 = growth as untreated, 0 = no growth, -100 = all killed)). Details: 10 µM unless noted.
Experimental: Growth inhibition of the SR human tumor cell line is measured as a screen for anti-cancer activity. Cells are grown in 96 well plates and exposed to the test compound for 48 hours. Compounds are tested at a single concentration, which is 10^-5 M for most compounds. The reported endpoint is percent growth (GI% or GIPRCNT), where numbers from 0 - 100% represent growth inhibition, and numbers from -100% - 0 represent cell death. For example, a value of 40 represents 60% growth inhibition. A value of 0 means no net growth occurred over the course of the experiment. A value of -40 indicates 40% of cells at the beginning of the experiment died by the end of the experiment. A value of -100 means all cells are dead at the end of the experiment.
NCI-60 Human Tumor Cell Lines Screen was performed using the standard one-dose NCI protocol, which is described in more detail at https://dtp.cancer.gov/discovery_development/nci-60/default.htm.
Compounds with GIPRCNT values below 10 were considered active. Activity score was based on GIPRCNT using the following formula: […]
Score is 0 for GIPRCNT values of 100 or above, 50 for GIPRCNT values of 0, and 100 for GIPRCNT values of -100.
`Cc1nc(Nc2ccccn2)sc1C(=O)/C=C/c1ccc(Br)cc1` showed a growth of 16.9%. In the case of `CCOC(=O)c1c2c(c(C)n1C)-c1nn(Cc3ccc(OC)cc3)cc1CC2`, the growth is reported as 71.2%. `Nc1c(C(=O)c2ccccc2)nnc2ncnn12` showed a growth of 94.6%. With `COc1ccc(OC)c(Nc2nc3nonc3nc2Nc2cc(OC)ccc2OC)c1` the growth was 79.2%. `Nc1c(-c2nc3ccccc3c(=O)[nH]2)nnn1-c1ccc(Cl)cc1` was tested, and the growth was 56.2%. `N=c1ccn2c(n1)OC1C(O)C(CO)OC12` (stereo not given) gave a growth of 181%. Molecule `CC(/C=N/NC(=O)c1cc(-c2ccco2)[nH]n1)=C\c1ccccc1` has a growth of 88.7%. With `Cc1ccc(NSc2ccccc2[N+](=O)[O-])cc1` the growth was 9.72% (active). `COc1ccc(-c2nnc(SCC(=O)NC3=NN=C(c4ccccc4)CS3)o2)cc1` gave a growth of 86.6%. In the case of `Fc1ccc(Nc2nc3nonc3nc2Nc2ccc(F)cc2)cc1`, the growth is reported as 7.15% (active). For `COc1ccc(/C(C)=C(\c2ccc(Cl)cc2)c2ccc(OCCN3CCCC3)cc2)cc1F`, the growth was -22.6% (active). In the case of `COc1cc(-c2ncn(/C=C\c3nnco3)n2)cc(C(F)(F)F)c1`, the growth is reported as 6.43% (active). `CCOC(=O)c1c(C)[nH]c(C(=O)CCC(=O)OC)c1C` gave a growth of 92.5%. `O=[N+]([O-])c1ccccc1C(O)Cc1ccc2ccccc2n1` (stereo not given) gave a growth of 95.6%. Work on `OC(c1cccc(OCc2ccccc2)c1)c1nnc(-c2ccccc2)o1` (stereo not given) yielded a growth of 92.8%. Molecule `N#C/C(=C\c1ccc(Br)cc1)n1nnc2cc(Cl)c(Cl)cc21` has a growth of 10%. For `N#Cc1cnn2c(-c3ccc(Cl)cc3)nc(NC3CC3)nc12`, the growth was 86.1%. With `CCN(CC)CCNc1ccc(C)c2sc3cc(C)ccc3c(=O)c12` the growth was 6.89% (active). With `Cc1ccc(C)c2c1C(=O)OC2=O` the growth was 10.4%. For `CCN(CC)S(=O)(=O)c1ccc(O)c(NC(=O)c2[nH]c(C)c(C(C)=O)c2CCc2ccc(Cl)cc2)c1`, the growth was 32.5%. `Nc1nc(N)c(-c2ccc(Cl)cc2)c(/C=C/c2ccc([N+](=O)[O-])cc2)n1` showed a growth of 44%. In the case of `CN=C1C=CC(=C(c2ccc(N(C)C)cc2)c2ccc(N(C)C)cc2)C=C1`, the growth is reported as -10.9% (active). With `O=C1CSC(c2ccccc2Cl)N1c1nnc(Cn2cnnc2)o1` (stereo not given) the growth was -23.1% (active). Molecule `O[C@H]1CO[C@H]2[C@@H]1OC[C@@H]2Oc1ccc(Nc2nc(Nc3ccc(F)c(Cl)c3)ncc2F)cc1Cl` has a growth of 110%. `CC(=O)Nc1ccc(-c2cc3c(NCc4ccc(F)cc4)ncnc3s2)cc1` was tested, and the growth was 77.2%. For `CCc1c(C(=O)N[C@@H]2c3cc(Cl)ccc3CC[C@@H]2O)[nH]c(C)c1C(C)=O`, the growth was 52.5%. With `O=C1c2ccccc2C2(c3ccc(O)cc3)c3ccccc3Oc3cccc1c32` (stereo not given) the growth was 9.2% (active). `N#Cc1cnn2c(-c3ccc(Cl)cc3)nc(NCCc3ccccc3)nc12` showed a growth of 83.5%. In the case of `CO/C(=C1/NC(=O)C(Cc2ccc(O)c(Br)c2)N(C)C(=O)C(C)NC(=O)CCC/C=C(\C)CCC(C)OC1=O)c1ccccc1` (stereo not given), the growth is reported as -25.9% (active). With `O=C1CSC(c2ccc(O)cc2)N1c1nnc(Cn2cnnc2)o1` (stereo not given) the growth was 3.17% (active). With `CN(C)CCN1C(=O)c2cccc3c(-c4ccc(-c5nc6c7ccccc7c7ccccc7c6[nH]5)cc4)ccc(c23)C1=O` the growth was 38.6%. In the case of `CCCCN(Cc1ccc(C(=O)NO)cc1)C(=O)Nc1ccc(OCCCCCCCCCn2cc(CCCCC(=O)N[C@H](C(=O)N3C[C@H](O)C[C@H]3C(=O)NCc3ccc(-c4scnc4C)cc3)C(C)(C)C)nn2)cc1`, the growth is reported as 12.9%. `COc1ccc(N(C)c2nc(Cl)nc3cnn(C)c23)cc1` gave a growth of 13.2%. `O=C(CCc1nc(-c2cccc(Cl)c2)no1)Nc1ccccn1` gave a growth of 89.1%. `CCN(CC)CC(O)CNc1c2ccc(Cl)cc2nc2ccc(OC)cc12` (stereo not given) was tested, and the growth was 0.563% (active). With `C=C1C(=O)O[C@H]2[C@H]1CC/C(COC(=O)/C=C\C(=O)NCc1ccc(Cn3c(=O)sn(-c4ccc(C#N)cc4)c3=O)cc1)=C\CC[C@@]1(C)O[C@@H]21` the growth was -37.6% (active). For `O=C(CC12CC3CC(CC(C3)C1)C2)NCCOCCOCCOCCNC(=O)c1cc2c(o1)C(=O)c1ccccc1C2=O`, the growth was 7.13% (active). Molecule `COc1cc(-c2ccc(N=Nc3c(O)c(C(=O)Nc4ccccc4OC)cc4ccccc34)c(OC)c2)ccc1N=Nc1c(O)c(C(=O)Nc2ccccc2OC)cc2ccccc12` has a growth of 41.8%. `Cc1nc(Nc2ccc(NC(=S)Nc3ccccc3)cc2)nc2nc(Nc3cccc(Cl)c3)[nH]c(=O)c12` showed a growth of 62.7%. With `CCOC(=O)C(O)C(O)(c1ccccc1)c1ccccc1` (stereo not given) the growth was 95%.
